Some test systems named below: NCI-H23 lung; NCI-H226 lung; NCI-H322M lung; HOP-62 NSCLC; NCI-H460 lung; HOP-92 NSCLC; NCI-H522 lung; A549/ATCC NSCLC; 786-0 renal; COLO 205 colon; DU-145 prostate; K-562 leukemia; MALME-3M melanoma; MDA-MB-231 breast; RXF 393 renal; SF-268 CNS; SF-295 CNS; SF-539 CNS; UACC-257 melanoma; M14 melanoma.
What all share (test): NCI-60 one-dose screen, 48 h (100 = growth as untreated, 0 = no growth, -100 = all killed)
What all share (conditions): 10 µM unless noted

About 83,000 compounds went through this panel and 20% of them were active in at least one assay; those are over-represented in the sample as a whole.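 Negative percent growth values reflect cell death: -40 means 40% of the cells present at the start died, and -100 means all died.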 Unmarked numbers belong to inactive results. The source made the active and inactive calls. How the source made its calls: active means growth percent below 10; inactive means the rest.

Take `CC(C)C[C@@H](C(=O)N[C@H](C(=O)OC1CCCC1)c1ccccc1)[C@H](O)C(=O)NO`: the growth with NCI-H23 lung was 55.6%; with NCI-H226 lung, 70.1%; in the test with NCI-H322M lung, 69.2%; in the test with HOP-62 NSCLC it was 26.9%; in the test with NCI-H460 lung it was 92.4%; in the test on HOP-92 NSCLC, 65.7%. Further, the growth is 41.1% with NCI-H522 lung; 56% in the test with A549/ATCC NSCLC; 67.8% in the test with 786-0 renal; 78.6% in the test with COLO 205 colon; 68.3% in the test with DU-145 prostate; 22.7% in the test on K-562 leukemia. Further, the growth with MALME-3M melanoma is 38.3%; with MDA-MB-231 breast, 9.77% (active); in the test with RXF 393 renal, 7.55% (active); in the test with SF-268 CNS it was 88.9%; in the test on SF-295 CNS it was 60.8%; in the test with SF-539 CNS, 52.2%. The results for the growth in the test with UACC-257 melanoma and with M14 melanoma were 36% and 54.5%, respectively.
`CCOC(=O)c1c(C)nc2ccccc2c1/C=C/c1ccc(OC)cc1`: the growth is 46.3% in the test on NCI-H23 lung; 61.8% with NCI-H226 lung; 95.8% with NCI-H322M lung; 71.8% in the test on HOP-62 NSCLC; 78.1% with NCI-H460 lung; 44.5% in the test with HOP-92 NSCLC. The growth in the test with NCI-H522 lung was 53.5%; in the test with A549/ATCC NSCLC, 57.6%; with 786-0 renal it was 77.8%; in the test with COLO 205 colon it was 83.6%; in the test with DU-145 prostate, 93.1%; in the test with K-562 leukemia, 42%. The growth in the test with MALME-3M melanoma is 87%; in the test with MDA-MB-231 breast, 74.6%; in the test with RXF 393 renal, 91.3%; in the test with SF-268 CNS it was 78%; in the test with SF-295 CNS it was 58.8%; in the test with SF-539 CNS it was 85.3%. Moreover, the growth is 74% in the test with UACC-257 melanoma and 70.5% in the test on M14 melanoma.
In the case of `C=C1C(=O)O[C@H]2[C@H]1CC/C(COC(=O)NCCCCCCCCNC(=O)OC/C1=C/CC[C@@]3(C)O[C@H]3[C@H]3OC(=O)C(=C)[C@@H]3CC1)=C\CC[C@@]1(C)O[C@@H]21`, the growth is -53.6% (active) in the test on NCI-H23 lung; -84.2% (active) in the test on NCI-H226 lung; -26.4% (active) with NCI-H322M lung; -38.2% (active) in the test on HOP-62 NSCLC; -51.1% (active) with NCI-H460 lung; -83.2% (active) with HOP-92 NSCLC. Moreover, the growth with NCI-H522 lung is -68.7% (active); with A549/ATCC NSCLC it was 2.89% (active); in the test on 786-0 renal, -89.9% (active); with COLO 205 colon, -64.9% (active); with DU-145 prostate, -92.1% (active); in the test with K-562 leukemia, -28.5% (active). Also, the growth in the test with MALME-3M melanoma is -64.4% (active); in the test with MDA-MB-231 breast it was -79.1% (active); in the test on RXF 393 renal, -83.6% (active); in the test on SF-268 CNS, -66.8% (active); in the test with SF-295 CNS it was -21.7% (active); with SF-539 CNS it was -88.5% (active). In addition, the growth was -55.1% (active) in the test on UACC-257 melanoma and -67.8% (active) in the test on M14 melanoma.
For `CCC(C)Nc1ccc(NC(C)CC)cc1` (stereo not given), the growth in the test on NCI-H23 lung is 74.5%; in the test on NCI-H226 lung, 91.3%; with NCI-H322M lung it was 86.4%; in the test on HOP-62 NSCLC it was 84.8%; with NCI-H460 lung it was 101%; with HOP-92 NSCLC it was 90.5%. Also, the growth in the test on NCI-H522 lung is 54.9%; in the test with A549/ATCC NSCLC, 94.7%; in the test with 786-0 renal it was 74%; with COLO 205 colon it was 9.48% (active); with DU-145 prostate, 109%; in the test on K-562 leukemia it was 54.2%. In addition, the growth was 73.4% with MALME-3M melanoma; 82% with MDA-MB-231 breast; 81.8% with RXF 393 renal; 96.6% with SF-268 CNS; 111% with SF-295 CNS; 90.7% in the test on SF-539 CNS. For the same compound, the figures for the growth with UACC-257 melanoma and with M14 melanoma were 21.1% and 98.9%, respectively.
For the compound `Cc1nc2sc(C(=O)Nc3ccccc3)c(N)c2cc1C(=O)/C=C/c1ccccc1`, the growth in the test on NCI-H23 lung is 10.9%; with NCI-H226 lung, 5.17% (active); with NCI-H322M lung it was 10.7%; with HOP-62 NSCLC, -26.2% (active); in the test on NCI-H460 lung, -71% (active); in the test with HOP-92 NSCLC, 6.29% (active). Besides, the growth is -42.5% (active) in the test on NCI-H522 lung; 13.2% in the test on A549/ATCC NSCLC; -57.2% (active) in the test with 786-0 renal; 14.2% in the test with COLO 205 colon; 1.91% (active) in the test with DU-145 prostate; 12% in the test on K-562 leukemia. Besides, the growth in the test on MALME-3M melanoma was 50.1%; in the test on MDA-MB-231 breast, -9.1% (active); with RXF 393 renal, -74.8% (active); in the test on SF-268 CNS it was 0.182% (active); in the test with SF-295 CNS it was 18.1%; in the test with SF-539 CNS, -27% (active). The growth is 54.2% in the test on UACC-257 melanoma and 11.1% with M14 melanoma.
On to `O=C1/C(=C/c2ccc(C(F)(F)F)cc2)COc2ccc(O)c(O)c21`, for which the growth in the test with NCI-H23 lung was 38%; with NCI-H226 lung, 81.1%; in the test on NCI-H322M lung it was 50.2%; in the test on HOP-62 NSCLC, -36.7% (active); with NCI-H460 lung it was 25.8%; in the test on HOP-92 NSCLC, -13.7% (active). In addition, the growth in the test with NCI-H522 lung is -50.3% (active); in the test with A549/ATCC NSCLC, 54.2%; with 786-0 renal it was -78.6% (active); with COLO 205 colon, 12.3%; in the test with DU-145 prostate, 16.1%; with K-562 leukemia, 3.76% (active). For the same compound, the growth in the test on MALME-3M melanoma was 23.6%; with MDA-MB-231 breast, -10% (active); with RXF 393 renal, 24.5%; with SF-268 CNS, -0.987% (active); with SF-295 CNS, 85.8%; in the test on SF-539 CNS, -83.9% (active). In addition, the growth in the test with UACC-257 melanoma was 25.3%; in the test on M14 melanoma it was 42.3%.
Regarding `COc1cc2c3c(n(CCCCNCCCn4c5c(c6cc(OC)c(OC)cc6c4=O)C(=O)c4cc6c(cc4-5)OCO6)c(=O)c2cc1OC)-c1cc2c(cc1C3=O)OCO2`, the growth in the test on NCI-H23 lung is 95.3%; in the test on NCI-H226 lung it was 106%; in the test with NCI-H322M lung, 90.5%; in the test on HOP-62 NSCLC, 90.5%; in the test on NCI-H460 lung it was 106%; in the test with HOP-92 NSCLC, 87%. The growth in the test with NCI-H522 lung was 86.8%; with A549/ATCC NSCLC, 90.3%; with 786-0 renal, 109%; in the test with COLO 205 colon, 103%; in the test on DU-145 prostate, 99.1%; in the test with K-562 leukemia, 85.7%. The growth is 81.8% with MALME-3M melanoma; 90.4% in the test on MDA-MB-231 breast; 107% in the test with RXF 393 renal; 89.5% in the test with SF-268 CNS; 99.9% in the test on SF-295 CNS; 92.8% in the test on SF-539 CNS. Besides, the growth is 94.8% with UACC-257 melanoma and 96.3% in the test on M14 melanoma.
In the case of `COC(=O)/C=C1/SC(=Nc2cccc(Cl)c2)N(CCc2c[nH]c3ccc(O)cc23)C1=O`, the growth in the test on NCI-H23 lung was 51.1%; in the test with NCI-H226 lung, 81.3%; with NCI-H322M lung, 98.6%; in the test on HOP-62 NSCLC, 15.4%; with NCI-H460 lung it was 37%; in the test on HOP-92 NSCLC, 40.7%. Also, the growth was 11% in the test with NCI-H522 lung; 78.9% in the test on A549/ATCC NSCLC; 19.1% in the test with 786-0 renal; 90.3% with COLO 205 colon; 14.4% in the test on DU-145 prostate; 5.71% (active) in the test with K-562 leukemia. Further, the growth with MALME-3M melanoma was 42.6%; in the test on MDA-MB-231 breast, 29.1%; in the test with RXF 393 renal it was 10.7%; with SF-268 CNS, 25.3%; in the test on SF-295 CNS, 64.2%; in the test with SF-539 CNS, 0.787% (active). Moreover, the figures for the growth in the test with UACC-257 melanoma and in the test on M14 melanoma were 31.9% and 13%, respectively.

Values taken from PubChem BioAssay (NCI).
